Results on nine compounds are retold here after PubChem BioAssay (NCATS).

The nature of test [1]: qHTS profiling for inhibitors of Plasmodium falciparum (DD2) proliferation (AID 743323). The note with it: lower = more inhibition; at 28.7 µM (top of the series). The method, boiled down: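 SYBR Green fluorescence (ex 485, em 535 nm) of lysed cultures gives parasite DNA content; wells normalized to artemisinin (0.29 uM) and DMSO controls. Infected red cells: 0.3% parasitemia, 2.5% hematocrit, 72 h, 37 C.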
In general terms: In qHTS, concentration-response curves come from the screen itself.

A short description of test [2]: qHTS profiling for inhibitors of Plasmodium falciparum (HB3) proliferation (AID 743324; active = well fitted curve in the direction sought with a large enough effect; an effect the other way counts as inactive or inconclusive;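 also: 100% = DMSO vehicle wells and 0% = artemisinin-treated control wells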). Particulars: Plasmodium falciparum HB3 blood-stage proliferation; at 28.7 µM (top of the series). The method, boiled down: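 SYBR Green fluorescence (485 ex/535 em) of lysed cultures, incubated overnight at room temperature in the dark, quantifies parasite DNA. Infected erythrocytes at 0.3% parasitemia and 2.5% hematocrit were exposed 72 h; values normalized to DMSO and 0.29 uM artemisinin controls.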

Test [3] in a line: qHTS profiling of the MIPE4 collection as inhibitors of Plasmodium falciparum (3D7) proliferation (AID 743344).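 Also: scaled between DMSO vehicle wells and 0.29 µM artemisinin as full inhibition.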 The note with it: P. falciparum 3D7 in erythrocytes, SYBR Green DNA fluorescence, 72 h; at 28.5 µM (top of the series) unless noted. In short, it runs like this: (§1)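 Parasite DNA was quantified by SYBR Green I fluorescence (ex 485, em 535 nm) after overnight lysis in saponin/Triton buffer at room temperature. Cultures at 0.3% parasitemia and 2.5% hematocrit were first exposed to compound for 72 h at 37 C; signals were normalised to artemisinin (0.29 uM) and vehicle wells.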

A short description of test [4]: qHTS profiling of the MIPE4 collection as inhibitors of Plasmodium falciparum (DD2) proliferation (AID 743345). Particulars: P. falciparum Dd2 in erythrocytes, SYBR Green DNA, 72 h; at 28.5 µM (top of the series) unless noted. The method, boiled down:
as §1

Test [5] can be described thus: qHTS profiling of the MIPE4 collection as inhibitors of Plasmodium falciparum (DD2) proliferation (Rep 2) (AID 743346). The note with it: P. falciparum Dd2 in erythrocytes, SYBR Green DNA, 72 h; at 28.5 µM (top of the series) unless noted. In short, it runs like this:
as §1

Test [6] can be described thus: qHTS profiling of the MIPE4 collection as inhibitors of Plasmodium falciparum (HB3) proliferation (AID 743347).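 Also: plate controls were DMSO vehicle wells for no effect and artemisinin wells for full effect.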 Particulars: P. falciparum HB3 in erythrocytes, SYBR Green DNA, 72 h; at 28.5 µM (top of the series) unless noted. The method, boiled down: as §1
A short description of test [7]: High-throughput drug toxicity screening in the BPDCN cell line Gen2.2 (AID 1224824).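 Also: cells exposed to compounds for 48 h before reading.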 Particulars: Gen2.2 BPDCN cells; at 45.8 µM (top of the series) unless noted. In short, it runs like this: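 CellTiter-Glo luminescence read after 48 h compound exposure at 37 C defines viability; percent activity set with DMSO as 100% and bortezomib (9.2 uM final) as 0%. 500 exponentially growing cells per well, RPMI plus 10% FBS.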

Test [8] can be described thus: High-throughput drug toxicity screening in the BPDCN cell line Cal-1 (AID 1224825). Particulars: Cal-1 BPDCN cell viability, qHTS; at 45.8 µM (top of the series) unless noted. In short, it runs like this: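 CellTiter-Glo luminescence after 48 h compound exposure; percent activity scaled with DMSO as 100% and bortezomib (9.2 uM final) as 0%. Cal-1 cells seeded at 500/well in RPMI, 10% FBS, no phenol red.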

Test [9] is described as follows: qHTS assay for measurement of the activity of small molecule inhibitors on Zika virus induced Caspase-3 activity in human iPSC derived neural progenitor cells (hNPCs) (AID 1224857; active = well fitted curve in the direction sought with a large enough effect; an effect the other way counts as inactive or inconclusive; also: nearly all actives have a fitted effect of over 65% in size; also: potency is read from the fitted curve at half-maximal effect). The method, boiled down:
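In medium with heparin 2 ug/ml and cyclopamine 2 uM, hNPCs (350 cells/well) received compound for one hour and then Zika virus at 2 FFU/cell; caspase activity was measured by Caspase-Glo 3/7 luminescence 6 h post-infection.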

The nature of test [10]: qHTS Screen of the MIPE 4.0 Collection Against Ewings Sarcoma (RDES) (AID 1259252; active = well fitted curve in the direction sought with a large enough effect; an effect the other way counts as inactive or inconclusive; also: potency is read from the fitted curve at half-maximal effect; nearly all actives have a fitted effect of over 35% in size). The method, boiled down: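 Dose series incubated 48 h with cells in RPMI plus 5% FBS, glutamine and penicillin/streptomycin; cell viability then quantified via CellTiter-Glo.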
Test [11] in a line: qHTS assay for measurement of the activity of small molecule inhibitors on Zika virus induced Caspase-3 activity in human astrocytoma cells (AID 1224859; active = well fitted curve in the direction sought with a large enough effect; an effect the other way counts as inactive or inconclusive;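 also: plate controls were ZIKV-infected untreated cells for no effect and uninfected cells for full effect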). In short, it runs like this: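 A cell-based luminescent caspase-3/7 assay used SNB-19 cells infected with ZIKV (2 FFU/cell) for 6 h following 1 h compound pretreatment.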
Test [12] can be described thus: qHTS assay for small molecule antagonists of the retinoid-related orphan receptor gamma (ROR-gamma) signaling pathway - cell viability counter screen (AID 720652; active = well fitted curve in the direction sought with a large enough effect in the repeat runs; an effect the other way counts as inactive or inconclusive;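 also: CHO reporter cells with doxycycline-induced ROR-gamma expression; compound exposure lasted 16 hr before ATP read; % is scaled to controls: 0 for no effect and ±100 for the full control effect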). In short, it runs like this:
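CHO RORE-LUC/TET-ROR line, 1,000 cells/well, 37 C 5% CO2 5 hr; cpd or DMSO + doxycycline induction, 16 hr. CellTiter-Glo, 30 min RT, luminescence = ATP content.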

Test [13] is described as follows: qHTS assay for cell viability of HEK293 cells (AID 743288; active = well fitted curve in the direction sought with a large enough effect; an effect the other way counts as inactive or inconclusive; also: % is scaled to controls: 0 for no effect and ±100 for the full control effect; nearly all actives have a fitted effect of over 50% in size). Particulars: ATP luminescence (CellTiter-Glo), 18 h; max response: stronger effect = lower value. The method, boiled down: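 Readout is luciferase-coupled ATP content (CellTiter-Glo luminescence, 30 min room temperature) as a measure of metabolically competent cells. Parental HEK293 cells were plated 5 h or more before compound addition, then treated 18 h at 37 C.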

The nature of test [14]: qHTS assay for cell viability of the p53RE-bla HCT-116 cell line (AID 743292; active = well fitted curve in the direction sought with a large enough effect; an effect the other way counts as inactive or inconclusive; also: potency is read from the fitted curve at half-maximal effect; nearly all actives have a fitted effect of over 55% in size). In short, it runs like this: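 HCT-116 p53RE-bla cells seeded 4,000/well; 5 h at 37 C; compound (DMSO) added; 16 h at 37 C; CellTiter-Glo added, 30 min RT; luminescence read.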
Test [15] in a line: qHTS Assay for Identifying Gametocytocidal Compounds (AID 743244; active = well fitted curve in the direction sought with a large enough effect; an effect the other way counts as inactive or inconclusive;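 also: % is scaled to controls: 0 for no effect and ±100 for the full control effect; actives lower the fluorescent signal which means gametocytes are killed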). The note with it: P. falciparum 3D7 stage III-V gametocytes, alamarBlue, 72 h; max response: stronger effect = lower value. The method, boiled down:
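In this qHTS viability screen, late-stage 3D7 gametocytes are incubated with compound for 72 h, then with alamarBlue for 24 h; reduced resorufin fluorescence marks killing.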

Where “and” joins values, the source holds several entries; their conditions need not be identical. Equal entries are not always repeated. Records with an inconclusive call do not appear. Calls of active or inactive are those of the source. Unless noted, no rule for the calls is given here.

As for `CC(=O)N(C)C1(c2ccccc2)CCN(CCC[C@]2(c3ccc(Cl)c(Cl)c3)CCCN(C(=O)c3ccccc3)C2)CC1`, the activity, percent of control in [1] was -0.455%. Besides, in [2], the remaining proliferation (% of control), lower = more inhibition was -1.35%. In [3], the parasite growth, % of DMSO control was 6.96%. The parasite growth remaining, % of DMSO control (lower = more inhibition) in [4] turned out to be 7.14%. In addition, the parasite growth, % of control (lower = inhibition) in test [5] turned out to be 38.7%. Further, the growth, % of control in [6] worked out at 7.98%. Further, the cell viability, % of control (lower = more cytotoxic) in [7] was determined as 9.34%. Further, the viability (% of control) in test [8] amounted to 7.8%. Besides, in test [9], the Potency result was “inactive”. The Potency in test [10] is 26.4 µM (active).

`O=C(O)[C@H]1O[C@H](Oc2cc3oc(-c4ccccc4)cc(=O)c3c(O)c2O)[C@H](O)[C@@H](O)[C@H]1O` displayed a parasite growth, % of DMSO control in test [3] of 69.9%. Besides, the parasite growth remaining, % of DMSO control (lower = more inhibition) in [4] worked out at 89%. In test [5], the parasite growth, % of control (lower = inhibition) was 57.6%. In [6], the growth, % of control turned out to be 96.3%. Further, in test [7], the cell viability, % of control (lower = more cytotoxic) amounted to 46.5%. Moreover, the viability (% of control) in test [8] is 105%. Further, the Potency result in [9] and in test [11] was “inactive” in each case.

Take `O=C(O)c1cc(O)c2c(c1)C(=O)c1cccc(O)c1C2=O`: the Potency entry in test [12] was “inactive”. The max response in test [13] is -22.9% (inactive). Moreover, the Potency in test [14] was 35.5 µM (active); in test [9] it was 38.2 µM (active). Besides, the parasite growth, % of DMSO control in test [3] stood at 62.1% [at 57.5 µM]. Moreover, in [4], the parasite growth remaining, % of DMSO control (lower = more inhibition) came out at 73.9% [at 57.5 µM]. In addition, in test [5], the parasite growth, % of control (lower = inhibition) was 43.2% [at 57.5 µM]. The cell viability, % of control (lower = more cytotoxic) in test [7] came out at 168% [at 92.2 µM]. The viability (% of control) in [8] was 124% [at 92.2 µM].

In [3], `CCn1c(C(=O)N(C2CC2)C2CC2)cc2c3c(ncn3C)c(Nc3cc(C)n(C)n3)nc21` displayed a parasite growth, % of DMSO control of 9.81%. The parasite growth remaining, % of DMSO control (lower = more inhibition) in test [4] stood at 12.4%. Moreover, the parasite growth, % of control (lower = inhibition) in test [5] is 23.5%. The cell viability, % of control (lower = more cytotoxic) in test [7] was found to be 144%. In [8], the viability (% of control) is 90.8%. In addition, the Potency entry in test [9] was “inactive”.

With `Cc1cnc(C(=O)O)c[n+]1[O-]`, the max response in test [15] was 8.17% (inactive) and 2.06% (inactive) and -4.26% (inactive). This compound yielded a parasite growth, % of DMSO control in test [3] of 97%. For the same compound, in [4], the parasite growth remaining, % of DMSO control (lower = more inhibition) came out at 104%. Also, in [5], the parasite growth, % of control (lower = inhibition) was 108%. This compound yielded a growth, % of control in test [6] of 66.8%. In addition, the cell viability, % of control (lower = more cytotoxic) in test [7] was 174%. The viability (% of control) in [8] amounted to 105%. For the same compound, in test [9], the Potency entry was “inactive”.

The compound `COc1ccc(-c2oc3c(CC=C(C)C)c(OC4O[C@H](CO)[C@@H](O)[C@H](O)[C@@H]4O)cc(O)c3c(=O)c2OC2O[C@@H](C)[C@H](O)[C@@H](O)[C@@H]2O)cc1` (stereo not given in full) gave a parasite growth, % of DMSO control in test [3] of 8.49%. Also, in test [4], the parasite growth remaining, % of DMSO control (lower = more inhibition) is 5.99%. Besides, in test [5], the parasite growth, % of control (lower = inhibition) was determined as 36.2%. The compound further showed a growth, % of control in test [6] of 11.3%. In addition, the cell viability, % of control (lower = more cytotoxic) in [7] was found to be 68.1%. Also, the viability (% of control) in test [8] came to 102%. Moreover, the Potency result in test [9] was “inactive”.

Regarding `O=C1C(Cl)=C(NCCN2CCOCC2)C(=O)c2ncccc21`, the activity, percent of control in [1] came out at 17.3%. Besides, the remaining proliferation (% of control), lower = more inhibition in [2] worked out at 26.6%. This compound also came in with a parasite growth, % of DMSO control in [3] of 15.2%. In addition, in test [4], the parasite growth remaining, % of DMSO control (lower = more inhibition) amounted to 18%. In test [5], the parasite growth, % of control (lower = inhibition) amounted to 16%. The growth, % of control in [6] was found to be 10.3%. Moreover, in [7], the cell viability, % of control (lower = more cytotoxic) was found to be 2.36%. In test [8], the viability (% of control) was found to be 0.784%. The Potency in test [9] was 2.35 µM (active).

Regarding `O=C1Nc2ccc(Cl)cc2C(C#CC2CC2)(C(F)(F)F)O1` (stereo not given), in [3], the parasite growth, % of DMSO control came out at 40.8%. In addition, in test [4], the parasite growth remaining, % of DMSO control (lower = more inhibition) turned out to be 76%. Also, the parasite growth, % of control (lower = inhibition) in [5] turned out to be 57.2%. In addition, in test [6], the growth, % of control turned out to be 63%. Also, the cell viability, % of control (lower = more cytotoxic) in test [7] stood at 75.6%. The viability (% of control) in [8] was 56.5%. In addition, the Potency entry in [9] is “inactive”.

As to `CC(C)C(C)C=CC(C)C1CCC2C3=CC=C4CC(O)CCC4(C)C3CCC21C` (stereo not given), in test [4], the parasite growth remaining, % of DMSO control (lower = more inhibition) is 102%. Further, the parasite growth, % of control (lower = inhibition) in [5] turned out to be 92.8%. Moreover, in [6], the growth, % of control is 98%. Moreover, in [7], the cell viability, % of control (lower = more cytotoxic) came out at 136%. In addition, the viability (% of control) in [8] stood at 127%. Also, the Potency result in test [9] is “inactive”.
